VACV mCherry inh – qHTS for Stage-Specific Inhibitors of Vaccinia Orthopoxvirus: mCherry Reporter Primary qHTS | AID 720579, 2013 | actives 0.63% (n = 310,000) | Vaccinia virus mCherry reporter infection, fluorescence | Potency, µM (series often up to 36.5 µM), without a hit: at the top dose activity change, negative = inhibition, most hits filed as inhibitors; calls by dose curve; tested in A549 cells; note: nearly all actives have a fitted effect of over 35% in size
Pf growth 96h – Primary qHTS for delayed death inhibitors of the malarial parasite plastid, 96 hour incubation. Potency, µM (top dose mostly 28.7 µM), inactives show at the top dose activity change, negative = inhibition, most hits filed as inhibitors. P. falciparum luciferase reporter growth, 96 h. AID 504834, 2011. actives 6.9% (n = 320,000)
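96 h incubation, 37 C, 5% CO2, of luciferase-reporter P. falciparum-infected RBCs (2% hematocrit, 0.05% parasitemia final) with test compounds; endpoint luminescence.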
Vaccinia Venus – qHTS for Stage-Specific Inhibitors of Vaccinia Orthopoxvirus: Venus Reporter Primary qHTS; Vaccinia virus Venus reporter expression, fluorescence; actives 0.46% (n = 330,000); Potency, µM (highest dose often 36.5 µM), for the others: top-dose activity change, negative = inhibition, hits mostly inhibitors; calls by dose curve; tested in A549 cells; note: nearly all actives have a fitted effect of over 30% in size
AMA1 RON2 block – qHTS for Inhibitors of AMA1-RON; Towards Development of Antimalarial Drug Lead: Primary Screen. Potency, µM (doses to about 58.2 µM), for inactives: at the highest dose activity change, negative = inhibition, hits mostly inhibitors. AlphaScreen AMA1-biotinylated RON2 peptide binding. actives 0.2% (n = 360,000). Plasmodium falciparum AMA1 (3D7) - RON2 peptide interaction. AID 720542, 2013;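 note: 0% = vehicle wells and -100% = peptide control; nearly all actives have a fitted effect of over 45% in size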
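AMA1 (3D7) with his tag at 25 nM final met compounds first, then biotinylated RON2 peptide at 25 nM; detection used donor plus acceptor beads, 10 µg/mL apiece, read by AlphaScreen after 30 min at room temperature.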
Pf growth 48h – Primary qHTS for delayed death inhibitors of the malarial parasite plastid, 48 hour incubation; P. falciparum luciferase growth in erythrocytes, 48 h; actives 5.9% (n = 310,000); AID 504832, 2011; Potency, µM (series often up to 28.7 µM), without a hit: top-dose activity change, negative = inhibition, hits mostly inhibitors
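In quantitative HTS format, infected erythrocytes bearing luciferase-reporter parasites were treated for a single generation at 37 C. Luminescence after adding detection reagent served as the growth measure.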
* hit, by the source's call; i = inactive; ? = inconclusive; · = no result given; ! = a repeat was not active; [ ] = remark or other dose. Hits are enriched below; roughly 8.7% of the tested compounds scored in any of these assays. Unless noted, calls come from the whole dose curve; as a rule, active = well fitted curve in the direction sought with a large enough effect; inconclusive = small, poorly fitted or top-dose-only effect, or another doubt; inactive = no such curve, though single readings can be large; an effect the other way counts as inactive or inconclusive. Unless noted, % is set by controls: 0 for no effect and ±100 for the full control effect; potency is the fitted concentration of half-maximal effect.

SMILES	VACV mCherry inh	Pf growth 96h	Vaccinia Venus	AMA1 RON2 block	Pf growth 48h
COC(=O)CCCC1=CC2=C(c3ccccc3)C(=O)C(C)(OC(=O)C3CCCC3)C(=O)C2=CN1C1CCCCC1 (stereo not given)	-19%	?	6%	-11%	10µM*
CSc1ccccc1C(=O)N1CCOCC1	·	2%	-17%	-5%	9%
O=C(Nc1ccnn1C1CCN(C/C=C/c2ccccc2)CC1)C1CCCC1	·	?	·	0%	13µM*
COc1ccc(/C=C2\SC(=S)N(CCCC(=O)N3CCCCC3CCO)C2=O)cc1 (stereo not given)	·	8.3µM*	·	-19%	?
Cc1c(NC(=O)CCC(=O)N2CCCCC2)c(=O)n(-c2ccccc2)n1C	·	0.83µM*	-7%	0%	1%
Cc1ccc(C(=O)N2CCN(S(=O)(=O)c3ccc(Br)cc3)CC2)o1	-20%	?	-17%	-12%	6.6µM*
Cc1cc(Nc2ccc(N(C)C)cc2)n2ncnc2n1	-10%	7%	-7%	-10%	2.3µM*
Cc1ccc(CNC(=O)CCCn2c(=O)[nH]c3ccc(Br)cc3c2=O)cc1	-11%	·	-10%	·	·
CCCOc1ccccc1OCC(=O)N1CCN(S(=O)(=O)c2ccc(Cl)cc2)CC1	·	?	·	0%	?
COCCNc1c2c(nc3c(-c4ccccc4)c(C)nn13)CCC2	i	?	-5%	-2%	?
C=CC(C)(C)c1c(O)c(CC=C(C)C)c(O)c2c(=O)c3ccc(O)c(O)c3oc12	8.9µM*	·	?	67%	·
COc1cc2c(cc1OC)C(c1cc3ccc(C)cc3[nH]c1=O)N(C(=O)c1ccco1)CC2 (stereo not given)	i	5%	1%	-7%	13µM*
NC(=O)C1CCN(c2nc(-c3cccc([N+](=O)[O-])c3)cs2)CC1	·	-19%	·	·	?
N#CC1=C(N)N(c2ncn[nH]2)C2=C(C(=O)CCC2)C1c1ccccc1 (stereo not given)	-5%	22%	-13%	8%	?
CCc1ccc(-n2c(N3CCN(c4cccc(C)c4C)CC3)nc3ccccc3c2=O)cc1	-7%	·	-11%	·	·
COc1ccccc1Nc1cc(C)nc2c(C)ccc([N+](=O)[O-])c12	i	?	-12%	3.2µM*	-14%
Cc1csc2nc(COc3ccc(NC(=O)C(C)C)cc3)cc(=O)n12	-1%	·	-7%	·	·
NCc1ccc(S(N)(=O)=O)cc1	-20%	3.6µM*!	-9%	-2%	?
COc1ccc(-n2c(Cc3cccn3C)nnc2SCC(=O)Nc2cc(Cl)ccc2OC)cc1	·	?	·	-18%	10µM*
Cc1cccc(CCNC(=O)Cc2ccc(NC3=NC4CS(=O)(=O)CC4S3)cc2)c1 (stereo not given)	i	?	-11%	-9%	1%
Cc1cc(Nc2cccc(Cl)c2)n2ncnc2n1	-1%	1.7µM*	-9%	30%	-27%
CCCC(=O)N1CCN(c2nc(CC(C)C)c3c(c2C#N)CCC3)CC1	-24%	0%	-15%	7%	2.6µM*
CC(=O)NCCNC(=O)c1ccc(Sc2ccccc2)c([N+](=O)[O-])c1	-14%	-29%	-16%	0%	-3%
Cc1cccc(-c2nnc(NC(=O)c3ccc(N4C(=O)CCC4=O)cc3)s2)c1	26%	4.7µM*	-3%	15%	?
CN1C2CCC1CC(NC(=O)CSCc1ccc(Cl)cc1Cl)C2 (stereo not given)	i	13µM*	-13%	5%	?
SMILES	VACV mCherry inh	Pf growth 96h	Vaccinia Venus	AMA1 RON2 block	Pf growth 48h
COc1ccc(CN2C(=O)c3ccccc3C2C(=O)NCC2CCCO2)c(OC)c1 (stereo not given)	·	4.7µM*	0%	3%	-9%
COc1ccc(CCC(=O)NCc2ccc3c(c2)CCN3C(=O)c2ccc(C)cc2)cc1	-2%	·	-11%	·	·
C=CCNC(=O)CN1CCN(C(c2ccccc2)c2ccccc2)CC1	·	13µM*	·	-11%	?
CCOc1ccc(NC(=O)c2ccc(CN3CCc4ccccc4C3)cc2)cc1	i	5.2µM*	-6%	-6%	-10%
Cc1ccc(N(CC(=O)N2CCN(c3ccc(Cl)cc3)CC2)S(=O)(=O)c2c(C)noc2C)cc1	-14%	·	-16%	·	·
COc1cc(/C=N/NC(=O)c2ccc(CN3C(=O)c4cccc5cccc3c45)cc2)cc(OC)c1O	·	?	·	81%	8.3µM*
COc1ccc(CNC(=O)C2CCN(c3nnc(C)c4c(C)n(-c5ccc(C)cc5)nc34)CC2)cc1	-17%	·	-14%	·	·
O=C(NCCN1CCCC1)c1ccc2c(c1)N(Cc1ccc(F)cc1)C(=O)c1ccccc1S2=O (stereo not given)	-8%	?	-16%	3%	12µM*
CC(C)(C)n1nnnc1C(c1cccnc1)N(Cc1ccccc1)Cc1ccco1 (stereo not given)	i	1.9µM*	-10%	-11%	2.9µM*
CCOc1ccc(N2CC(c3nc4ccccc4n3CCCOc3ccccc3)CC2=O)cc1 (stereo not given)	-22%	·	-16%	·	·
COC(=O)c1ccc(S(=O)(=O)N2CCN(C(c3ccccc3)c3ccccc3)CC2)n1C	·	?	·	-4%	10µM*
COc1ccc(/C=N/NC(=S)Nc2ccccc2)cc1COc1ccc(F)cc1	i	?	-9%	12%	10µM*
Cc1cccc(NC(=S)NC2CC3CCCC(C2)N3Cc2cccs2)c1C (stereo not given)	i	5.9µM*	-19%	2%	?
O=C(N[C@@H](Cc1ccccc1)C(=O)OCc1ccccc1)c1nc[nH]c1C(=O)NC(c1ccccc1)c1ccccc1	?	9.3µM*	?	100%	1.3µM*
Cc1cc(C=O)cc(C)c1[N+](=O)[O-]	-14%	·	-5%	·	·
CCn1c(SCC(=O)Nc2cc(C)on2)nc2c(c1=O)SC(C)C2 (stereo not given)	-10%	·	-14%	7%	?
CCCOc1ccc(NC(=O)Cc2ccc(S(=O)(=O)N3CCOCC3)s2)cc1OCCC	-18%	?	?	-18%	?
O=C(Cn1cnc2ccccc21)N1CCc2ccccc21	i	3%	-21%	0%	-12%
CCC(=O)N1c2ccccc2CC1C(=O)NCCN1CCN(c2cccc(C)c2C)CC1 (stereo not given)	-16%	·	-13%	·	·

Bioassay records (PubChem)
